From PubChem BioAssay (NCI)
About 79,000 compounds went through this panel and 15% of them were active in at least one assay; those are over-represented in the sample as a whole. Values without a mark were called inactive. Calls of active or inactive are those of the source. Rule as the data show it: active = growth inhibition above about 70%; inactive = the rest.

Columns and labels:
[1] = NCI Yeast Anticancer Drug Screen. Data for the rad52 strain (AID 147);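 also: 0% = growth of vehicle-treated control cultures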; settings: S. cerevisiae rad52 mutant growth inhibition, hits give high values
Summary of the method: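 Vehicle-treated cultures served as the reference for growth inhibition of compound-exposed yeast bearing a DNA repair mutation.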

[2] = NCI Yeast Anticancer Drug Screen. Data for the wt1 strain (AID 149);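 also: 0% = growth of vehicle-treated wt1 cultures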; settings: S. cerevisiae wt1 strain (SPY 50644) growth inhibition, hits give high values
Summary of the method: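 Readout: yeast growth inhibition, normalised to vehicle controls, in the wt1 strain exposed to test compounds.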

[3] = NCI Yeast Anticancer Drug Screen. Data for the rad50EPP+ strain (AID 151);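 also: 0% = growth of vehicle-treated control cultures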; settings: S. cerevisiae rad50 mutant strain, hits give high values
Summary of the method: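 In this screen, rad50EPP+ yeast were exposed to compounds. Growth inhibition was scored against vehicle-treated controls.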

[4] = NCI Yeast Anticancer Drug Screen. Data for the rad50 strain (AID 155);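 also: 0% = growth of vehicle-only cultures of the same strain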; settings: S. cerevisiae rad50 strain growth inhibition, hits give high values
Summary of the method: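 Compounds were tested on a yeast strain with an engineered DNA damage repair alteration; the reported value is growth inhibition normalised to vehicle treatment.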

[5] = NCI Yeast Anticancer Drug Screen. Data for the mec2-1 strain (AID 157); settings: S. cerevisiae mec2-1 strain, hits give high values
Summary of the method: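 Vehicle-treated cultures served as reference for growth inhibition of compound-exposed mec2-1 yeast.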

[6] = NCI Yeast Anticancer Drug Screen. Data for the rad14 strain (AID 159);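 also: 0% = growth of vehicle-treated control cultures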; settings: S. cerevisiae rad14 strain growth inhibition, hits give high values
Summary of the method: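 Compound-treated yeast with a defined DNA-repair lesion; growth inhibition normalised to vehicle-treated cultures.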

[7] = NCI Yeast Anticancer Drug Screen. Data for the sgs1 mgt1 strain (AID 161);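 also: 0% = growth of cultures given vehicle only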; settings: S. cerevisiae sgs1 mgt1 strain, hits give high values
Summary of the method: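 Test agents were incubated with a DNA-repair-mutant yeast strain. Growth was then read and compared against vehicle-treated controls.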

[8] = NCI Yeast Anticancer Drug Screen. Data for the CLN2oe strain (AID 163);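 also: 0% = growth of vehicle-only control cultures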; settings: S. cerevisiae CLN2oe strain, hits give high values
Summary of the method: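 Inhibition relative to vehicle-treated yeast is reported. Cells: strain with genetic alteration in cell-cycle control, grown with compound.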

[9] = NCI Yeast Anticancer Drug Screen. Data for the cln2 rad14 strain (AID 165);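 also: 0% = growth equal to vehicle treated cultures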; settings: S. cerevisiae cln2 rad14 strain, hits give high values
Summary of the method: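 Each compound was tested on cln2 rad14 yeast. Inhibition of growth was calculated against vehicle-exposed controls.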

[10] = NCI Yeast Anticancer Drug Screen. Data for the bub3 strain (AID 167); settings: S. cerevisiae bub3 mutant strain, hits give high values
Summary of the method: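 Growth of a checkpoint-deficient yeast mutant is measured after compound exposure. Values represent inhibition relative to vehicle.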

[11] = NCI Yeast Anticancer Drug Screen. Data for the wt2 strain (AID 169);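 also: 0% = growth of vehicle-treated yeast cultures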; settings: S. cerevisiae wt2 strain growth inhibition, hits give high values
Summary of the method: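 Inhibition of yeast growth was determined after compound treatment, normalised to controls receiving only vehicle.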

[12] = NCI Yeast Anticancer Drug Screen. Data for the mlh1 strain (AID 171);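 also: 0% = growth of vehicle-treated control cultures of the same strain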; settings: S. cerevisiae mlh1 strain growth inhibition, hits give high values
Summary of the method: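 Vehicle-normalised growth inhibition of a repair- or checkpoint-altered yeast strain following compound treatment.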

[13] = NCI Yeast Anticancer Drug Screen. Data for the sgs1 strain (AID 173);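 also: 0% = growth of vehicle-only control cultures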; settings: S. cerevisiae sgs1 mutant, hits give high values
Summary of the method: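 Screen format: yeast with repair or checkpoint alterations, compound exposure, growth read relative to vehicle.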

[14] = NCI Yeast Anticancer Drug Screen. Data for the mlh1 rad18 strain (AID 175); settings: S. cerevisiae mlh1 rad18 strain growth inhibition, hits give high values
Summary of the method: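 Vehicle-treated cultures served as the reference for growth inhibition in a yeast strain carrying DNA damage repair alterations exposed to each compound.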

[15] = NCI Yeast Anticancer Drug Screen. Data for the rad18 strain (AID 177); settings: S. cerevisiae rad18 mutant growth inhibition, hits give high values
Summary of the method: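 Test articles were incubated with altered yeast defective in DNA damage repair. Results are given as inhibition of growth versus vehicle.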

[16] = at 5.0 µM (retest, dose inferred, filed as 0.5)
[17] = at 50.0 µM (retest, dose inferred, filed as 5.0)

SMILES: COC(COC(=O)N1CCN(C=O)CC1)C1=C(N2CC2)C(=O)C(C)=C(N2CC2)C1=O (stereo unspecified)
- growth inhibition ([1]; at 1.2 µM): 4%
- growth inhibition ([1]; at 3.7 µM): 18%
- growth inhibition ([1]; at 11.0 µM): 30%
- growth inhibition ([1]; at 33.0 µM): 66%
- growth inhibition ([1]; at 100.0 µM): 79% (active)
- growth inhibition ([2]; at 1.2 µM): 10%
- growth inhibition ([2]; at 3.7 µM): 12%
- growth inhibition ([2]; at 11.0 µM): 22%
- growth inhibition ([2]; at 33.0 µM): 39%
- growth inhibition ([2]; at 100.0 µM): 47%
- growth inhibition ([3]; at 1.2 µM): -44%
- growth inhibition ([3]; at 3.7 µM): -38%
- growth inhibition ([3]; at 11.0 µM): -35%
- growth inhibition ([3]; at 33.0 µM): -8%
- growth inhibition ([3]; at 100.0 µM): -5%
- growth inhibition ([4]; at 1.2 µM): 17%
- growth inhibition ([4]; at 3.7 µM): 35%
- growth inhibition [4, 16]: 64%
- growth inhibition ([4]; at 11.0 µM): 43%
- growth inhibition ([4]; at 33.0 µM): 53%
- growth inhibition [4, 17]: 22%
- growth inhibition ([4]; at 50.0 µM): 35.3%
- growth inhibition ([4]; at 100.0 µM): 79% (active)
- growth inhibition ([5]; at 1.2 µM): -6%
- growth inhibition ([5]; at 3.7 µM): 1%
- growth inhibition [5, 16]: 19%
- growth inhibition ([5]; at 11.0 µM): 6%
- growth inhibition ([5]; at 33.0 µM): 36%
- growth inhibition [5, 17]: 35%
- growth inhibition ([5]; at 50.0 µM): 32.9%
- growth inhibition ([5]; at 100.0 µM): 67%
- growth inhibition ([6]; at 1.2 µM): 4%
- growth inhibition ([6]; at 3.7 µM): 1%
- growth inhibition ([6]; at 11.0 µM): 6%
- growth inhibition ([6]; at 33.0 µM): 39%
- growth inhibition ([6]; at 100.0 µM): 74% (active)
- growth inhibition [7, 16]: -8%
- growth inhibition [7, 17]: 26%
- growth inhibition ([7]; at 50.0 µM): 40.4%
- growth inhibition ([8]; at 1.2 µM): 12%
- growth inhibition ([8]; at 3.7 µM): 23%
- growth inhibition ([8]; at 11.0 µM): 25%
- growth inhibition ([8]; at 33.0 µM): 29%
- growth inhibition ([8]; at 100.0 µM): 53%
- growth inhibition [9, 16]: -11%
- growth inhibition [9, 17]: 27%
- growth inhibition ([9]; at 50.0 µM): 34.5%
- growth inhibition ([10]; at 1.2 µM): -18%
- growth inhibition ([10]; at 3.7 µM): -3%
- growth inhibition [10, 16]: -2%
- growth inhibition ([10]; at 11.0 µM): -4%
- growth inhibition ([10]; at 33.0 µM): 10%
- growth inhibition [10, 17]: 1%
- growth inhibition ([10]; at 50.0 µM): -10.2%
- growth inhibition ([10]; at 100.0 µM): 18%
- growth inhibition ([11]; at 1.2 µM): -27%
- growth inhibition ([11]; at 3.7 µM): -33%
- growth inhibition ([11]; at 11.0 µM): -25%
- growth inhibition ([11]; at 33.0 µM): -17%
- growth inhibition ([11]; at 100.0 µM): -2%
- growth inhibition ([12]; at 1.2 µM): -7%
- growth inhibition ([12]; at 3.7 µM): -32%
- growth inhibition ([12]; at 11.0 µM): -9%
- growth inhibition ([12]; at 33.0 µM): 17%
- growth inhibition ([12]; at 100.0 µM): 38%
- growth inhibition ([13]; at 1.2 µM): 20%
- growth inhibition ([13]; at 3.7 µM): 14%
- growth inhibition ([13]; at 11.0 µM): 24%
- growth inhibition ([13]; at 33.0 µM): 40%
- growth inhibition ([13]; at 100.0 µM): 64%
- growth inhibition [14, 16]: 23%
- growth inhibition [14, 17]: 74% (active)
- growth inhibition ([14]; at 50.0 µM): 79.4% (active)
- growth inhibition ([15]; at 1.2 µM): 26%
- growth inhibition ([15]; at 3.7 µM): 59%
- growth inhibition ([15]; at 11.0 µM): 79% (active)
- growth inhibition ([15]; at 33.0 µM): 89% (active)
- growth inhibition ([15]; at 100.0 µM): 93% (active)

SMILES: CC(=O)O/C(=C1\C[C@H]2[C@@H]3CC=C4C[C@@H](OC(C)=O)CC[C@]4(C)[C@H]3CC[C@]2(C)C1=O)C(F)(F)F
- growth inhibition ([1]; at 1.2 µM): -2%
- growth inhibition ([1]; at 3.7 µM): -1%
- growth inhibition ([1]; at 11.0 µM): -5%
- growth inhibition ([1]; at 33.0 µM): -3%
- growth inhibition ([1]; at 100.0 µM): 0%
- growth inhibition ([2]; at 1.2 µM): -1%
- growth inhibition ([2]; at 3.7 µM): 1%
- growth inhibition ([2]; at 11.0 µM): 2%
- growth inhibition ([2]; at 33.0 µM): 0%
- growth inhibition ([2]; at 100.0 µM): 4%
- growth inhibition ([3]; at 1.2 µM): 1%
- growth inhibition ([3]; at 3.7 µM): 6%
- growth inhibition ([3]; at 11.0 µM): 5%
- growth inhibition ([3]; at 33.0 µM): 3%
- growth inhibition ([3]; at 100.0 µM): 1%
- growth inhibition ([4]; at 1.2 µM): 3%
- growth inhibition ([4]; at 3.7 µM): -1%
- growth inhibition [4, 16]: 18%
- growth inhibition ([4]; at 11.0 µM): 7%
- growth inhibition ([4]; at 33.0 µM): 2%
- growth inhibition [4, 17]: 18%
- growth inhibition ([4]; at 50.0 µM): 76.1% (active)
- growth inhibition ([4]; at 100.0 µM): 0%
- growth inhibition ([5]; at 1.2 µM): 2%
- growth inhibition ([5]; at 3.7 µM): 4%
- growth inhibition [5, 16]: 19%
- growth inhibition ([5]; at 11.0 µM): 4%
- growth inhibition ([5]; at 33.0 µM): 5%
- growth inhibition [5, 17]: 3%
- growth inhibition ([5]; at 50.0 µM): 80.5% (active)
- growth inhibition ([5]; at 100.0 µM): 14%
- growth inhibition ([6]; at 1.2 µM): 1%
- growth inhibition ([6]; at 3.7 µM): -4%
- growth inhibition ([6]; at 11.0 µM): 0%
- growth inhibition ([6]; at 33.0 µM): -7%
- growth inhibition ([6]; at 100.0 µM): 22%
- growth inhibition [7, 16]: 2%
- growth inhibition [7, 17]: 18%
- growth inhibition ([7]; at 50.0 µM): 77.8% (active)
- growth inhibition ([8]; at 1.2 µM): -140%
- growth inhibition ([8]; at 3.7 µM): 4%
- growth inhibition ([8]; at 11.0 µM): 2%
- growth inhibition ([8]; at 33.0 µM): 1%
- growth inhibition ([8]; at 100.0 µM): 6%
- growth inhibition [9, 16]: 37%
- growth inhibition [9, 17]: -1%
- growth inhibition ([9]; at 50.0 µM): 94% (active)
- growth inhibition ([10]; at 1.2 µM): -1%
- growth inhibition ([10]; at 3.7 µM): 1%
- growth inhibition [10, 16]: -10%
- growth inhibition ([10]; at 11.0 µM): 10%
- growth inhibition ([10]; at 33.0 µM): 3%
- growth inhibition [10, 17]: 13%
- growth inhibition ([10]; at 50.0 µM): 61.7%
- growth inhibition ([10]; at 100.0 µM): 6%
- growth inhibition ([12]; at 1.2 µM): 4%
- growth inhibition ([12]; at 3.7 µM): 4%
- growth inhibition ([12]; at 11.0 µM): 3%
- growth inhibition ([12]; at 33.0 µM): -20%
- growth inhibition ([12]; at 100.0 µM): 11%
- growth inhibition [14, 16]: 9%
- growth inhibition [14, 17]: 9%
- growth inhibition ([14]; at 50.0 µM): 63.5%
